Bioassay records deposited in PubChem by several laboratories.
In the library only some 3.3% were active in any assay of this set; here they are far more common.
Calb FLC = C. albicans growth modulation with fluconazole; C. albicans CaCi-2 (fluconazole-resistant clinical isolate) + fluconazole, Alamar Blue growth, 48 h; growth inhibition, % (test concentration not listed); 300,000 tested, 0.57% active;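 active means growth inhibition above about 58% in most replicates, limit read from the data, passing the limit was not always enough; inconclusive means exactly half the replicates above a set limit; inactive means most replicates below a set limit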;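 further: all wells also contain fluconazole at 8 µg/ml as a sub-toxic cotreatment; 0% = median of DMSO wells and 100% = median of geldanamycin control wells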
H9c2 protect = modulators protecting cardiomyocytes from myocardial damage; H9c2 cardiomyocytes, H2O2 injury protection, ATPLite, 2 h; protection from H2O2 cell death, % at 20 µM; 360,000 tested, 0.63% active;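 active means compounds giving at least 50% protection of heart cells from peroxide-induced death in the single-dose screen, raw or plate-pattern-corrected value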;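 further: 0% = DMSO wells with peroxide and 100% = DMSO wells without peroxide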
PHOSPHO1 inh = blocks human PHOSPHO1 phosphatase activity. inhibition, % at 13.3 µM. 290,000 tested, 1.1% active. recombinant PHOSPHO1, absorbance phosphatase assay. Q8TCT1; in the data active means inhibition above about 60%
Target sequence (Q8TCT1 whole entry, looked up): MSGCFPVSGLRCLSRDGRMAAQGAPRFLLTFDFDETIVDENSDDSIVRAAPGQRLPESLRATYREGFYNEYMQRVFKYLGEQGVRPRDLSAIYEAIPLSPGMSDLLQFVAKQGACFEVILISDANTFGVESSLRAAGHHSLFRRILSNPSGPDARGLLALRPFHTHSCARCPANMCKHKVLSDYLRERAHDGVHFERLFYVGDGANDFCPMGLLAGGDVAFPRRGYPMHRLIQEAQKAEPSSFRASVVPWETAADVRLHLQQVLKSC
Efflux pump inh = inhibitors of Candida antifungal efflux pumps expressed in yeast; S. cerevisiae Candida pump triplex, Nile Red efflux; inhibition, % at 10 µM; 330,000 tested, 0.44% active; AID 485275;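 active means plate passing quality check with inhibition over a set limit, or well fluorescence over plate mean plus 4 SD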;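 further: Nile Red retained in pooled yeast measured as flow cytometry median fluorescence; 0% = buffer negative control and 100% = Enniatin B positive control; higher means more Nile Red kept so more efflux inhibition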
Cl transport mod = KCC2 (human) Cl- transport modulation; Q9H2X9; KCC2 cells, thallium flux FluoZin-2 fluorescence; B-score of Tl+ flux slope (higher = more flux/activation; lower = inhibition) at 10 µM; 190,000 tested, 2.2% active;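 active means thallium flux slope and its plate-corrected score both differing from the plate sample mean at a set confidence after two filtering rounds, in either direction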;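 further: slope of fluorescence scaled to starting intensity during 10 to 20 s after thallium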
Starred values were filed as active, the others as inactive; ? = inconclusive; / = not tested or not shown; ! = a repeat was not active.

SMILES	Calb FLC	H9c2 protect	PHOSPHO1 inh	Efflux pump inh	Cl transport mod
O=C(CN1C(=O)C2CC=CCC2C1=O)Nc1nc(-c2ccc(F)c(F)c2)cs1 (configuration not stated)	/	82*	/	0	/
CC(C)CCOc1cccc(OCC(=O)Nc2ccncc2)c1	108*	-16	11	0	/
O=[N+]([O-])c1cc(Cl)c2cccnc2c1O	102*	-7	42	0	1
Nc1c(C(=O)Nc2ccccc2)sc2nc3c(c(-c4ccco4)c12)CCCC3	14	-4	-60	0	/
CC1CCCCN1C(=O)COC(=O)C1CCN(S(=O)(=O)c2ccc3c(c2)OCCO3)CC1 (configuration not stated)	3	-6	/	0	/
c1ccc2[nH]c(-c3ccnc4ccccc34)nc2c1	3	-2	89*!	0	-1
O=C(COC(=O)c1ccc[nH]c1=O)Nc1cc(S(=O)(=O)N2CCCCCC2)ccc1Cl	/	2	/	/	/
CCCn1nc(C(=O)Nc2nc(-c3ccccn3)cs2)c2ccccc2c1=O	/	86*	/	0	/
COc1ccc(-c2csc(N(CC3CCCO3)C(=O)c3ccco3)n2)cc1 (configuration not stated)	98*	4	11	0	0.54
O=C(N/C(=C\c1ccc(-c2ccccc2)o1)C(=O)N1CCOCC1)c1ccccc1	/	31	43	/	-7.3*
CCOc1ccc(C(C)=O)cc1CSc1nnc(-c2ccoc2C)n1N	-3	15	75*	0	0.44
CC1CCC(NC(=O)CCS(=O)(=O)c2ccc3c(c2)NC(=O)C(C)S3)CC1 (configuration not stated)	-6	-4	-6	0	/
FC(F)(F)c1ccccc1NC(=S)NN=C1CCCCCC1	95*	/	-8	0	/
N#Cc1c(NC(=O)C2CC(c3ccccc3Cl)=NO2)sc2c1CCC2 (configuration not stated)	-4	-9	13	0	-0.74
O=C1C=C(c2ccc3c(c2)oc2ccccc23)C[C@@H](c2ccc(Cl)cc2)C1	/	-8	/	0	/
CCC(C)n1cnc2c(c1=O)c1nc3ccccc3nc1n2Cc1ccc2c(c1)OCO2 (configuration not stated)	100*	/	1	/	-1.5
O=C(CCCCCn1c(SCC(=O)c2ccccc2)nc2ccccc2c1=O)NCc1ccco1	-31	15	21	0	-0.36
CNc1sc(C(=O)c2cccs2)c(N)c1-c1nc2ccccc2s1	6	-11	59	0	0.12
CCc1nnc(NC(=O)c2ccc3c(=O)n4c(nc3c2)CCC4)s1	/	-8	/	/	/
CCc1cccc(NS(=O)(=O)c2c(C)nc3scc(C)n3c2=O)c1	2	-8	24	0	/
COc1ccccc1-c1nc(C#N)c(N2CCN(Cc3ccccc3)CC2)o1	-6	-16	-29	0	/
Cc1cnc(NC(=O)c2ccc(-c3nc4ccccc4s3)o2)s1	68	41	105*	0	/
COc1ccc(N(C(C)=O)c2nc3ccccc3[nH]2)cc1	-3	5	14	0	/
S=C(Nc1ccc(Cl)cc1)c1nc2ccccc2[nH]1	96*	-13	-17	2	30*
CCOC(=O)C1CCN(c2cc3c(cc2NC(=O)c2ccccc2Cl)n(C)c(=O)n3C)CC1	-5	56*	28	0	/
SMILES	Calb FLC	H9c2 protect	PHOSPHO1 inh	Efflux pump inh	Cl transport mod
Cc1ccc(/C=N/c2sc3c(c2C(N)=O)CCCC3)o1	15	10	-152	0	0.19
CCCn1nc(C(=O)Nc2nnc(C3CC3)s2)c2ccccc2c1=O	/	1	/	0	/
Cc1cc(OCC(=O)NNC(=S)NC(=O)c2cccs2)ccc1Cl	104*	22	22	0	/
O=C(N/N=C\c1ccc(Cl)s1)c1cccs1	-4	22	23	0	19*
C[C@@]12C(=O)N(c3ccc(Cl)cc3)C(=O)N1[C@@H]1c3ccccc3OC[C@@H]1[C@H]2c1ccccc1	/	13	/	0	/
O=C(CCCc1c[nH]c2ccccc12)Nc1ccc(S(=O)(=O)Nc2ncccn2)cc1	-9	6	40	0	1.3
CC(=O)NC(c1ccccc1)c1cc(Cl)c2cccnc2c1O (configuration not stated)	105*	47	-39	0	/
CCCCn1c(-c2ccc([N+](=O)[O-])cc2)n[nH]c1=S	-1	7	102*	0	-0.004
Cc1cc(=O)[nH]c(N/N=C/c2ccccn2)n1	3	47	5	0	0.18
CC1=C(C(=O)Nc2cc(C(=O)NCc3ccccc3)ccc2C)SCCO1	/	-2	/	/	/
COc1ccc(OCCSc2nnc3sc4ccccc4n23)cc1	-11	-18	77*	0	-0.22
COc1cc(/C=c2\s/c(=C(/C#N)C(=O)N3CCCC3)n(-c3ccccc3)c2=O)ccc1O	-3	58*	-3	0	-2.1
Cc1cc(C(=O)N2CC=C(c3ccccc3)CC2)c2ccccc2n1	0	-11	/	0	/
CCCOc1ccc(CCc2n[nH]c(=S)n2Cc2ccccc2)cc1	-15	-4	79*	0	-0.4
CCCCCc1ccc(OCCOCCn2c[n+](C)c3ccccc32)c(CCCCC)c1	104*	-17	3	/	0.037
CCN(CC)S(=O)(=O)c1cccc(NC(=O)CN2C(=O)NC3(CCC(C)CC3)C2=O)c1 (configuration not stated)	/	-1	/	/	/
Cc1nn(Cc2ccc(C(=O)N3CCN(C(=O)c4ccco4)CC3)o2)c(C)c1[N+](=O)[O-]	-5	54*	37	0	/
COc1cc(N/C(N)=N/c2nc(C)cc(C)n2)cc(OC)c1	-14	2	36	0	/
CC(=O)Nc1ccc(OCCC[n+]2ccccc2)cc1	-10	2	60*	0	-0.87
CCc1nnc(NC(=O)CSc2nnc(-c3c[nH]c4ccccc34)n2CCOC)s1	8	25	60*	-1	0.2
O=C(Nc1ccc(F)cc1F)N1CCN(C/C=C/c2ccccc2)CC1	-13	-8	-1	0	-1.1
Cc1ccc(C(=O)N2CCC3(CC2)Oc2ccc(F)cc2C(=O)C32CC(c3ccc(Cl)cc3)=NO2)s1 (configuration not stated)	-6	-7	26	0	-0.032
Cc1ccc(S(=O)(=O)N2CCN(C(=O)CSc3ncn[nH]3)CC2)cc1	/	-11	/	0	/
O=C(NNC(=O)c1cc2ccccc2cc1O)Nc1ccccc1F	87*	0	24	0	/
O=C(O)/C=C/c1ccc(S(=O)(=O)Nc2ccc(C(=O)NCC(=O)O)cc2)cc1	50*	3	2	0	0.011
Cc1ccc(-c2c[nH]c(=S)n2-c2ccccc2F)cc1	-9	-7	36	0	3
